The term inhibition denotes the relative decrease from the control value, in per cent.

The structures appear in SMILES notation. The campaign covered roughly 330,000 compounds. About 5,800 (1.8%) were called active. The sample holds actives, similar compounds and a random draw of the others, so the mix is not that of the screen. A number with no mark means an inactive call.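 How the source made its calls: active means inhibition above about 50% at the single tested dose (limit read from the data); inactive means the rest.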

96 molecules from PubChem BioAssay AID2599 (Sanford-Burnham Center for Chemical Genomics, 2010) can be followed below.

Sentrin-specific protease 6 (Homo sapiens), sequence (Q9GZR1 628-1112 limits assumed): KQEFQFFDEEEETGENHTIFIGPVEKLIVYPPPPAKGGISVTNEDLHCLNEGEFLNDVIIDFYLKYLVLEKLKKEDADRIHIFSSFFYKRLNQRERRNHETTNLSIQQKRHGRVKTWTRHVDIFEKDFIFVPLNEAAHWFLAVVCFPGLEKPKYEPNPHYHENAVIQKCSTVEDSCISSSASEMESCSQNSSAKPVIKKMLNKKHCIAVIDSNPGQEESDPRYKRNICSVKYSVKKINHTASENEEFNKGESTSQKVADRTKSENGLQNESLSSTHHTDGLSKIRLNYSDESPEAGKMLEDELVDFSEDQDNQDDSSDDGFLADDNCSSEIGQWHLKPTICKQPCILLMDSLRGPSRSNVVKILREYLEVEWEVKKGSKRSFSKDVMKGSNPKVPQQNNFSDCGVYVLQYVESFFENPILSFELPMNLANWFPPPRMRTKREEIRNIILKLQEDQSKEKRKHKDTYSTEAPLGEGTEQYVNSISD

The experiment has as its target Sentrin-specific protease 6 (Homo sapiens) (UniProt Q9GZR1). In words: inhibition of human SENP6 catalytic domain – biochemical, luminescence, uHTS, primary screen (AID 2599).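 Further: plate controls were DMSO wells with enzyme for no effect and DMSO wells lacking enzyme for full effect.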 The conditions noted are these: Recombinant SENP6 catalytic domain, aminoluciferin luminescence; at 10 µM; stronger effect = higher value.
`CCN(CC)c1ccc(/C=N/NC(=O)CNC(=O)c2cccs2)cc1`: the inhibition is -14.6%.
Regarding `COc1ccc(C(=O)Nc2cccc(S(C)(=O)=O)c2)cc1`, the inhibition is -10.8%.
As for `Cc1ccc(N2C(=O)C(NC(=O)c3c(F)cccc3F)(C(F)(F)F)C3=C2CC(C)(C)CC3=O)cc1` (stereo unspecified), the figure is -5.98%; as for `O=C(CCNC(=O)c1ccc(Cl)cc1)NC1CCCc2ccccc21` (stereo unspecified), 2%.
For `COc1ccc(N=C(C)c2sc3ccccc3c2O)cc1`, the inhibition is 82.8% (active).
As for `CN1C(=O)c2cccc3c(N)ccc(c23)C1=O`, the inhibition is -16.2%.
As to `CN(C)c1nnnn1-c1ccc(Cl)cc1`, the inhibition was 2.68%.
Turning to `CN(CC(=O)Nc1ccc(Cl)cc1)CC(=O)Nc1cccc2ccccc12`, the inhibition is -2.99%.
Regarding `O=C(Nc1ccc(C2CC2(Cl)Cl)cc1)c1cccc([N+](=O)[O-])c1` (stereo unspecified), the inhibition is 76.9% (active).
On to `CC1CCN(C(=O)c2ccc(CSc3ccc(Cl)cc3)cc2)CC1`, for which the inhibition was 15.6%.
As to `Oc1c(Br)cc(/C=N/NC(=S)NCC2CCCO2)cc1Br` (stereo unspecified), the inhibition is -26.9%.
Take `Cc1ccc(NC(=O)CN2CCc3ccccc3C2)cc1`: the inhibition is -1.22%.
With `COc1ccc(C(=O)NC(=S)Nc2ccc(Cl)cn2)cc1OC`, the inhibition is -0.015%.
Turning to `CCOc1cc(/C=C2\SC(N3CCCC(C)C3)=NC2=O)ccc1O` (stereo unspecified), the inhibition is 11.9%.
Consider `O=C(/C=C/c1ccc([N+](=O)[O-])o1)NNC(=O)c1ccc(F)cc1`, for which the inhibition was -1.45%.
Take `CC1CN(S(=O)(=O)c2cccc(C(F)(F)F)c2)CN1C(=O)N1CCOCC1` (stereo unspecified): the inhibition was -20.3%.
Turning to `N=c1oc2ccccc2cc1C(=O)N/N=C/c1ccccc1`, the inhibition is 89.2% (active).
Regarding `O=C(Nc1cccc2cccnc12)c1cccc(Cl)c1`, the inhibition is 38.9%.
With `O=C(Cc1ccc(Cl)cc1)NCc1nc(-c2ccccc2)no1`, the inhibition was -9.63%.
Take `C=CCn1c(C)cc(C2=NNC(=NCC)SC2)c1C`: the inhibition was 92.9% (active).
For `CC(=O)N1C(=O)/C(=C2\SC(=S)N(NC(=O)c3ccc(O)cc3)C2=O)c2ccccc21` the value was 80.2% (active); for `COC(=O)c1c(CCl)noc1C(=O)NC(C)C`, 15.8%.
As to `CC1=C/C(=N\OS(=O)(=O)c2ccccc2)C=CC1=O`, the inhibition was -4.19%.
Take `O=C(Nc1ccccc1Cl)Nc1cccc2cccnc12`: the inhibition is 58.1% (active).
As for `N#CCCN(C(=O)COC(=O)c1ccc2c(c1)OCCO2)c1ccccc1`, the figure is 6.71%; as for `Cc1cccc(-n2c(C)cc(/C=N\NC(=O)c3cccs3)c2C)c1`, -11.3%; as for `COc1ccc(NC(=O)c2cn(-c3ccccc3)nc2SC)cc1`, 0.083%.
For `O=c1/c(=C/c2ccc(CNS(=O)(=O)c3ccccc3)o2)sc2n1CCN=2` the value was 3.24%; for `CC(Oc1cccc(Cl)c1)C(=O)NC1CC(C)(C)NC(C)(C)C1` (stereo unspecified), 0.854%; for `Cc1ccc(NS(=O)(=O)c2cccs2)cc1S(=O)(=O)N1CCCCCC1`, -3.66%.
For `Cc1cccc(NC(=O)Cc2ccc(Br)cc2)n1` the value was 16%; for `CCn1cc(C(=O)OCC(=O)Nc2cccc(C)c2)c(=O)c2ccc(C)nc21`, -16.3%.
With `Cc1ccnc(N2C(=O)c3ccc([N+](=O)[O-])cc3C2=O)c1`, the inhibition is -9.97%.
On to `COc1cccc(C(=O)Nc2ccc(NC(=O)c3ccco3)cn2)c1`, for which the inhibition was 64.1% (active).
Turning to `Cc1c(Cl)c([N+](=O)[O-])nn1CC(=O)NCC1CCCO1` (stereo unspecified), the inhibition is -2.16%.
For the molecule `Cc1c(C(=O)NNC(=O)c2ccncc2)oc2ccccc12`, the inhibition was -3.56%.
As for `Cc1cc(NC(=O)COc2ccc([N+](=O)[O-])cc2)no1`, the figure is -2.83%; as for `CCOC(=O)/C(C#N)=C/c1ccc(N2CCCCC2)cc1`, 52.8% (active).
For `COc1cc2ccccc2cc1C(=O)Nc1ccncc1` the value was -5.66%.
In the case of `O=C(CSc1ccccn1)Nc1nc2c(ccc3ccccc32)s1`, the inhibition was -10.2%.
Consider `CSc1cccc(NC(=S)N(C(C)C)C(C)c2ccccn2)c1` (stereo unspecified), for which the inhibition was 4.01%.
Take `COc1ccc(OC)c2sc(NC(=O)C3COc4ccccc4O3)nc12` (stereo unspecified): the inhibition is -3.77%.
In the case of `CC(C)[C@H](NC(=O)N1CC(=O)Nc2ccccc21)C(=O)N[C@@H](Cc1c[nH]c2ccccc12)C(=O)O`, the inhibition was -5.26%.
As for `Cc1ccc(C(=O)N/N=C\c2cc(Br)c(Br)o2)cn1`, the inhibition is 66% (active).
Consider `CCCCN(CC)C(=O)C1CCCN(S(=O)(=O)c2cccc3nsnc23)C1` (stereo unspecified), for which the inhibition was 8.83%.
In the case of `COc1cc(NC(=S)N2CCCC(C)C2)c(OC)cc1Cl` (stereo unspecified), the inhibition was 1.77%.
For the molecule `CCC1C(=O)c2ccccc2N(C)C1=O` (stereo unspecified), the inhibition is -9.28%.
As for `Cn1c(-c2ccco2)nc2cc3ccccc3cc21`, the inhibition is 98.6% (active).
With `CCC1(CC)NC(=O)N(CC(=O)OCC(=O)c2cc(C)c(C)cc2C)C1=O`, the inhibition is -10.6%.
As for `O=C(c1ccccc1)N1N=C(c2ccccc2O)CC1c1ccc(Br)cc1` (stereo unspecified), the figure is -41.6%.
Regarding `CC1=NN(C(=O)CCc2ccccc2O)C(O)(C(F)(F)F)C1` (stereo unspecified), the inhibition was 13.7%.
As for `O=c1cc(Cl)c2ccccc2n1-c1ccccc1`, the figure is -18.3%; as for `COc1ccc(C2CC(c3cccs3)=NN2c2ccccc2)cc1` (stereo unspecified), -18.7%.
As to `O=C(Cc1nc2ccccc2[nH]c1=O)c1ccc(Cl)cc1`, the inhibition was 50.3% (active).
For the molecule `COc1cccc(/C=C/c2ccc3ccccc3n2)c1OC(C)=O`, the inhibition is 14.1%.
With `O=C(NC(=S)N1CCc2ccccc21)c1ccco1`, the inhibition was 7.02%.
`Cc1cc(C)n2nc(C(=O)Nc3cccc(S(=O)(=O)N4CCOCC4)c3)nc2n1`: the inhibition is -2.51%.
Consider `O=c1c(-c2ccccc2)coc2cc(O)ccc12`, for which the inhibition is 60.4% (active).
For `COc1ccc2oc(C(=O)NCC(Cc3ccccc3)N(C)C)c(C)c2c1` (stereo unspecified) the value was -20.2%; for `COc1cc(/C=C(\C#N)c2nc3c(s2)CC(C)CC3)ccc1O` (stereo unspecified), 8.39%; for `O=C(O)CC(Cn1cnnn1)c1ccccc1` (stereo unspecified), -0.459%.
As for `COc1ccc(CNC(=O)C(c2ccc(O)cc2)N(Cc2ccco2)C(=O)c2snc(C(N)=O)c2N)cc1` (stereo unspecified), the inhibition was -5.39%.
Regarding `CCOC(=O)c1c(/N=C/c2cc(C)ccc2O)sc2c1CCC2`, the inhibition was 6.68%.
For `COc1cccc(N2C(=O)CC(N3CCc4ccccc4C3)C2=O)c1` (stereo unspecified) the value was 0.083%; for `Cc1cccc(NC(=O)Nc2ccc3c(c2)OCO3)n1`, -17.4%.
For `CCn1nnnc1SCC(=O)c1ccc(C)cc1C`, the inhibition was 16%.
For the molecule `CCCCCCc1cc2cc(-c3nnc(-c4ccccc4)o3)c(=O)oc2cc1O`, the inhibition was -12.7%.
Turning to `O=C1N/C(=C/c2cccs2)C(=O)N1Cc1ccc(F)cc1`, the inhibition was -6.09%.
As for `COc1ccc(N(Cc2ccccc2)S(=O)(=O)c2cccc(C(=O)O)c2)cc1`, the inhibition is -6.92%.
Consider `COc1cc(/C=C/C(=O)OCC(=O)N2CCOCC2)ccc1OCC#N`, for which the inhibition was 2.81%.
Turning to `CCOC(=O)CSC1=N/C(=C/c2ccc(-n3cncn3)cc2)C(=O)N1C(C)=O`, the inhibition is 4.91%.
As to `Cc1ccccc1C(=O)Nc1ccc(N2CCCCCC2)cc1`, the inhibition is 72.7% (active).
In the case of `S=C(Nc1cccc(Br)c1)N1CCn2cccc2C1c1cccnc1` (stereo unspecified), the inhibition is -5.73%.
As for `O=C(Nc1cccc([N+](=O)[O-])c1)c1ccc2c(c1)OCO2`, the figure is 66.7% (active); as for `Cc1noc(C)c1CSCC(=O)Nc1nc2ccc(Oc3ccccc3)cc2s1`, 14.7%.
`Cc1cccc(NC(=O)c2ccc3ccccc3n2)n1`: the inhibition was 77.2% (active).
As for `Cc1nc2ccccc2c(=O)n1-c1ccc(F)c(NC(=O)c2cccs2)c1`, the figure is 1.23%; as for `Cc1nc(N)c(Br)c(C)c1Br`, 0%; as for `CCOc1ccc(-c2nnc(-c3ccco3)o2)cc1`, 85% (active).
As for `CCC(C)Cn1c(O)cc2nn(-c3nc4ccccc4s3)c(=O)c-2c1C` (stereo unspecified), the figure is -3.5%; as for `COC(=O)c1c(NC(=O)c2ccccc2F)sc2c1C(C(=O)OC)CC2` (stereo unspecified), -5.07%.
Take `Cn1c2ccccc2c2cc(/C=C(\NC(=O)c3ccccc3)C(=O)NCC(=O)O)ccc21`: the inhibition is -6.28%.
As for `COc1ccc(CNC(=O)COC(=O)c2c(C)nn(-c3ccccc3)c2C)cc1OC`, the figure is -8.11%; as for `Cc1cccc(NS(=O)(=O)c2ccc(C)c(C(N)=O)c2)c1`, -6.03%.
In the case of `Clc1ccc(COn2c(-c3ccc(Cl)cc3Cl)nc3ncccc32)cc1`, the inhibition is 3.31%.
On to `Oc1ccc(Br)cc1C=Nc1ccc2[nH]ncc2c1`, for which the inhibition is 55.4% (active).
Consider `O=C(O)c1cccc(N=NN2CCCCCC2)c1`, for which the inhibition was 90.2% (active).
In the case of `CCN(CC)CCOCCOc1ccc(Cl)c2ccccc12`, the inhibition is -6.66%.
As for `CCS(=O)(=O)c1ccc(C(=O)NC)c(Cl)c1Cl`, the inhibition is 5.83%.
For `COc1cccc(-c2nnc(SCCOc3ccc4c(C)cc(=O)oc4c3)o2)c1`, the inhibition was -18.6%.
For `Cc1cnc(CN(C)C(=O)C2CCC(=O)N(CCc3cccc(F)c3)C2)[nH]1` (stereo unspecified) the value was 13.7%.
As for `C/C(=N\NC(=S)Nc1ccc(C)cc1)c1cc2ccccc2o1`, the inhibition was -7.73%.
For `Cc1ccc(F)c(NC(=O)CCOc2ccccc2C)c1`, the inhibition is 5.27%.
Turning to `O=C(c1cnn2ccccc12)N1CCc2ccccc21`, the inhibition was 51% (active).
For `Cc1ccc(NC(=O)c2ccn(C(=O)Nc3ccccc3)n2)c(C)c1` the value was 8.66%.
Regarding `CCOC(=O)C(NS(=O)(=O)c1ccc(C)cc1)(C(F)(F)F)P(=O)(OCC(C)C)OCC(C)C` (stereo unspecified), the inhibition is 8.36%.
